PubChem BioAssay (Tox21)
Records with an inconclusive call do not appear. The source holds several records for some structures; these can differ, active in one and inactive in another. The source made the active and inactive calls. Unless noted, the call rests on the fitted dose curve.

Key:
[1] = molecular target: Gonadotropin-releasing hormone receptor (Homo sapiens) (UniProt P30968); assay: Human gonadotropin-releasing hormone receptor (GnRHR) small molecule agonists, calcium flux assay in GnRHR-HEK293 cells (AID 1920063); further: nearly all actives have a fitted effect of over 35% in size
Summary of the method: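 Fluorescence kinetics (480 nm excitation, 540 nm emission; 3 min, 1 s steps) report calcium mobilisation in human GnRHR-HEK293 cells in agonist mode. Dye incubation: 1 h, 37 C.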

[2] = molecular target: KiSS-1 receptor (Homo sapiens) (UniProt Q969F8); assay: Human kisspeptin (KISS1R) small molecule agonists, calcium flux assay in KISS1R-HEK293 cells (AID 1920064; active means well fitted activation curve with a large enough effect in the repeat runs)
Summary of the method: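 Measures KISS1R agonism through calcium-sensitive dye fluorescence in stably transfected HEK293 cells, read for 3 min after pin-tool compound delivery; 15-point titrations in triplicate.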

[3] = p53 small molecule agonists, cell-based qHTS assay with human liver microsomes (AID 1963577);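 further: p53 response element beta-lactamase reporter cells with liver microsomes plus NADPH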
Summary of the method: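 16 h, 37 C exposure of p53RE-bla cells to compounds with human liver microsomes and NADPH (0.5 mg/mL final each); detection via LiveBLAzer mixture, 2 h dark at room temperature.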

[4] = p53 small molecule agonists, cell-based qHTS assay with rat liver microsomes (AID 1963578)
Summary of the method: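 With rat liver microsomes and NADPH present (0.5 mg/mL final each), p53RE-bla cells are treated with compound for 16 h at 37 C. LiveBLAzer detection mixture is then applied for 2 h at room temperature in the dark.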

[5] = p53 small molecule agonists, cell-based qHTS assay with human liver microsomes: qHTS cell viability counter screen (AID 1963579); further: nearly all actives have a fitted effect of over 45% in size
Summary of the method: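 In this multiplexed counter screen, the reporter plates were subsequently treated with CellTiter-Glo so that cell viability, reflected by luminescence, could be recorded for p53RE-bla cells dosed 16 h with compounds under microsomal activation (HLM and NADPH).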

[6] = p53 small molecule agonists, cell-based qHTS assay: qHTS cell viability counter screen (AID 1963581); further: nearly all actives have a fitted effect of over 45% in size
Summary of the method: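 In the same plates used for the p53 bla reporter, HCT-116 cells given compounds for 16 h at 37 C received CellTiter-Glo; luminescence was recorded 30 min later at room temperature.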

[7] = p53 small molecule agonists, cell-based qHTS assay (AID 1963582; active means well fitted activation curve with a large enough effect in the signal ratio in the repeat runs, not every such curve was filed as active; the % refers to the signal ratio)
Summary of the method: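 Compounds are pin-transferred in DMSO onto p53RE-bla cells and incubated 16 h at 37 C. The B/G FRET beta-lactamase substrate is then applied for 2 h at RT and fluorescence recorded.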

[8] = molecular target: 5-hydroxytryptamine receptor 2A (Homo sapiens) (UniProt P28223); assay: 5-hydroxytryptamine receptor 2A (HTR2A) small molecule antagonists, cell-based qHTS assay (AID 1963586); further: nearly all actives have a fitted effect of over 45% in size
Summary of the method: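 Antagonist-mode intracellular calcium assay: DOI (4 nM) added after 5 min compound pre-incubation at room temperature to dye-loaded HTR2A-CHO cells. Fluorescence followed for 3 min, sampled every second.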

[9] = molecular target: 5-hydroxytryptamine receptor 2A (Homo sapiens) (UniProt P28223); assay: 5-hydroxytryptamine receptor 2A (HTR2A) small molecule agonists, cell-based qHTS assay (AID 1963587); further: nearly all actives have a fitted effect of over 30% in size
Summary of the method: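 HTR2A-CHO cells, plated 18 h at 37 C/5% CO2, dye-loaded 1 h at 37 C; compounds in DMSO added by pin tool (agonist mode). Intracellular calcium flux read as kinetic fluorescence on FDSS over 2 min at 1 s intervals.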

[10] = molecular target: Muscarinic acetylcholine receptor M1 (Homo sapiens) (UniProt P11229); assay: Cholinergic receptor muscarinic 1 (CHRM1) small molecule antagonists, cell-based qHTS assay (AID 1963588); further: nearly all actives have a fitted effect of over 40% in size
Summary of the method: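 CHRM1-CHO calcium-flux assay, antagonist mode. Cells were seeded 18 h, dye-loaded 1 h at 37 C and given compound for 5 min at RT, then acetylcholine was added at 50nM. FDSS fluorescence was read 3 min; 15 concentrations, three runs.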

[11] = molecular target: Muscarinic acetylcholine receptor M1 (Homo sapiens) (UniProt P11229); assay: Cholinergic receptor muscarinic 1 (CHRM1) small molecule agonists, cell-based qHTS assay (AID 1963589); further: nearly all actives have a fitted effect of over 35% in size
Summary of the method: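 Each compound was tested at 15 concentrations across three independent runs on dye-loaded CHO cells stably expressing human CHRM1, reading intracellular calcium fluorescence kinetically at 1 sec intervals.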

[12] = cAMP Responsive Elements (CRE) small molecule agonists, cell-based qHTS assay (AID 1963590)
Summary of the method: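 Cell line: CRE-bla HEK 293T; medium DMEM/10% dialyzed FBS/0.1 mM NEAA/1 mM pyruvate/25 mM HEPES; 3 h compound exposure; beta-lactamase FRET readout after 2 h substrate loading at RT.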

[13] = molecular target: D(2) dopamine receptor (Homo sapiens) (UniProt P14416); assay: Dopamine D2 receptor (DRD2) small molecule agonists, cell-based qHTS assay (AID 1963594); further: nearly all actives have a fitted effect of over 35% in size; further: potency means the concentration at half of the fitted maximal effect
Summary of the method: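 HEK293 cells stably expressing DRD2 were cultured 24 h at 37 C, then given Ro20-1724 (0.1 mM final) and compounds for 10 min at room temperature. NKH477 (200nM) was then added for 30 min. cAMP was read by HTRF.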

[14] = molecular target: D(2) dopamine receptor (Homo sapiens) (UniProt P14416); assay: Dopamine D2 receptor (DRD2) small molecule antagonists, cell-based qHTS assay (AID 1963595; active means well fitted inhibition curve with a large enough effect in the signal ratio in the repeat runs, with a control signal flat; the % refers to the signal ratio; further: potency means the concentration at half of the fitted maximal effect)
Summary of the method: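 Antagonism was scored as restored cAMP in HEK293-DRD2 cells. These cells were stimulated with 200 nM NKH477 and 12 nM quinpirole for 30 min at room temperature, in the presence of 0.1 mM Ro20-1724.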

[15] = G protein-coupled receptor (GPCR) small molecule agonists, calcium flux assay: HEK293 wild type cell line counter screen (AID 1920065)
Summary of the method: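 Readout: fluorescence at 480 nm excitation/540 nm emission, sampled at 1 s intervals for 3 min. Cells had been cultured 18 h, then dye-loaded 1 h at 37 C before compound or ATP addition.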

[16] = cAMP Responsive Elements (CRE) small molecule antagonists, cell-based qHTS assay (AID 1963591; active means well fitted inhibition curve with a large enough effect in the signal ratio in the repeat runs, not every such curve was filed as active; the % refers to the signal ratio; further: potency means the concentration at half of the fitted maximal effect)
Summary of the method: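 Inhibition of NKH477-driven (0.25 uM final) CRE-beta-lactamase signal in HEK293T cells, 3 h compound exposure at 37 °C, detected by FRET substrate fluorescence.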

[17] = molecular target: Beta-2 adrenergic receptor (Homo sapiens) (UniProt P07550); assay: Adrenergic beta2 receptor (ADRB2) small molecule antagonists, cell-based qHTS assay (AID 1963592); further: series mostly up to about 92 µM; nearly all actives have a fitted effect of over 50% in size
Summary of the method: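 Cells (CHO, stable ADRB2 overexpression) incubated 18-20hr at 37C; compounds added from DMSO; agonist mix (1nM isoproterenol, 100uM IBMX, 25uM Ro-20-1724) added; 0.5hr RT; d2-cAMP and anti-cAMP-cryptate added; 1hr RT; 665/615 nm read.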

[18] = molecular target: Beta-2 adrenergic receptor (Homo sapiens) (UniProt P07550); assay: Adrenergic beta2 receptor (ADRB2) small molecule agonists, cell-based qHTS assay (AID 1963593);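 further: CHO cells stably overexpressing human ADRB2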
Summary of the method: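 CHO cells stably over-expressing ADRB2 were plated overnight at 37C, then dosed with compounds plus a stimulation mix containing 100uM IBMX and 25uM Ro-20-1724 for 0.5hr at room temperature. cAMP was measured by HTRF competition, 1hr.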

[19] = p53 small molecule agonists, cell-based qHTS assay with rat liver microsomes: qHTS cell viability counter screen (AID 1963580); further: nearly all actives have a fitted effect of over 45% in size
Summary of the method: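 In HCT-116 cells carrying a p53 response element-bla reporter, compounds were metabolically activated in situ by rat liver microsomes with NADPH over 16 h. Cell ATP content then served as the cytotoxicity measure.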

Measured: Potency

Chain of Muscarinic acetylcholine receptor M1 (Homo sapiens) (P11229 whole entry, looked up): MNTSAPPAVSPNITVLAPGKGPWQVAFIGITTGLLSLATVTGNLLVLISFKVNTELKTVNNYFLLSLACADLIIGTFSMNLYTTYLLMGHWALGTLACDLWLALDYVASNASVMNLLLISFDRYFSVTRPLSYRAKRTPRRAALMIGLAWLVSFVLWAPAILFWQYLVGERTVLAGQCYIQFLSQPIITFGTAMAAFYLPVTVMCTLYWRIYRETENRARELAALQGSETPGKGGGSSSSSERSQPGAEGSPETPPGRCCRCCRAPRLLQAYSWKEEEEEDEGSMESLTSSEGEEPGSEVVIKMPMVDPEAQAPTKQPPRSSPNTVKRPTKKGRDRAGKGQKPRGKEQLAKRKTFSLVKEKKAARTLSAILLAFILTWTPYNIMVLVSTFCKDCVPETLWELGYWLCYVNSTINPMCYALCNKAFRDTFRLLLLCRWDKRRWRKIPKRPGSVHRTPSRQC
Chain of Gonadotropin-releasing hormone receptor (Homo sapiens) (P30968 whole entry, looked up): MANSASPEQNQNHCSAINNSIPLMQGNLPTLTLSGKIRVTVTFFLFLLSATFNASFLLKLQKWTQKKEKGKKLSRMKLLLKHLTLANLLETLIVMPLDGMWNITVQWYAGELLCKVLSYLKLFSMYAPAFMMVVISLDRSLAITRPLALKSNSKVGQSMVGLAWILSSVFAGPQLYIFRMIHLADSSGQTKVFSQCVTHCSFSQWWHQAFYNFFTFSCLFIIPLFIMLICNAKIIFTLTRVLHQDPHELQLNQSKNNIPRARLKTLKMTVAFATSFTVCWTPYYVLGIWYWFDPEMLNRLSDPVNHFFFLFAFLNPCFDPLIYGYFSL
Chain of Beta-2 adrenergic receptor (Homo sapiens) (P07550 whole entry, looked up): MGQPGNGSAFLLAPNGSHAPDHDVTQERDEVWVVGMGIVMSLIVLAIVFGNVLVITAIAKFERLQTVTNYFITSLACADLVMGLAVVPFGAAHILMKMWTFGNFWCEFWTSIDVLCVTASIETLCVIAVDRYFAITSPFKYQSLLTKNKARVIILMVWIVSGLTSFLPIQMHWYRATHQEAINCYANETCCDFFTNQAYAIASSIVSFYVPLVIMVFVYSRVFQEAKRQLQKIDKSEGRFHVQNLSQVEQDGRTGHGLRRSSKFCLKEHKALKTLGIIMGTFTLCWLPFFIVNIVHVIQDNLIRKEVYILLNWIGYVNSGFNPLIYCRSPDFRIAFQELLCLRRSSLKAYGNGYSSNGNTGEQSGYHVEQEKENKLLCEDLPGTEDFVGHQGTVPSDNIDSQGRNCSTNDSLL
Chain of D(2) dopamine receptor (Homo sapiens) (P14416 whole entry, looked up): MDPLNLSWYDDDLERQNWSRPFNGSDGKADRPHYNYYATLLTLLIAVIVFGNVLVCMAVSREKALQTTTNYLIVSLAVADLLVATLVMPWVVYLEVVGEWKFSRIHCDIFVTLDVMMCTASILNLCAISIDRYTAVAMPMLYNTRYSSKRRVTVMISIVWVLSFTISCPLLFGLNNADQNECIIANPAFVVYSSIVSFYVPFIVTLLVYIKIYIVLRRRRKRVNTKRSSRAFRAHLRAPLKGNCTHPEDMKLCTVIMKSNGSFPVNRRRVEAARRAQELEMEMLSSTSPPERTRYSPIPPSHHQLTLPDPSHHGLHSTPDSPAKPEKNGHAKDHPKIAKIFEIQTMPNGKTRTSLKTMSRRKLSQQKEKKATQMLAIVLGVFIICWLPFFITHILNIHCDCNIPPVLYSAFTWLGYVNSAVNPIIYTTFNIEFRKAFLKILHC
Chain of 5-hydroxytryptamine receptor 2A (Homo sapiens) (P28223 whole entry, looked up): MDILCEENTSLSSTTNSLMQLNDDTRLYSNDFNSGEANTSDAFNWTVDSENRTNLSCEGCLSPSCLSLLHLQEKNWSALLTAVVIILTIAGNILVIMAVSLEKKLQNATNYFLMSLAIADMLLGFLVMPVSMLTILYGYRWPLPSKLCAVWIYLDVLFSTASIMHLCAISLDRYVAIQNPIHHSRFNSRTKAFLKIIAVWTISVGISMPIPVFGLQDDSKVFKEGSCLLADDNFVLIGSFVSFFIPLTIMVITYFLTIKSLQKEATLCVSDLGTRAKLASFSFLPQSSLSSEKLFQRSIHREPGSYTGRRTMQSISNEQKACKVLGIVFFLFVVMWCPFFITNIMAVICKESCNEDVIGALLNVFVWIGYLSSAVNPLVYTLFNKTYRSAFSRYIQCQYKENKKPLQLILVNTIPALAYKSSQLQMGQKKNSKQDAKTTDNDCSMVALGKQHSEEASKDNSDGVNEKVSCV
Chain of KiSS-1 receptor (Homo sapiens) (Q969F8 whole entry, looked up): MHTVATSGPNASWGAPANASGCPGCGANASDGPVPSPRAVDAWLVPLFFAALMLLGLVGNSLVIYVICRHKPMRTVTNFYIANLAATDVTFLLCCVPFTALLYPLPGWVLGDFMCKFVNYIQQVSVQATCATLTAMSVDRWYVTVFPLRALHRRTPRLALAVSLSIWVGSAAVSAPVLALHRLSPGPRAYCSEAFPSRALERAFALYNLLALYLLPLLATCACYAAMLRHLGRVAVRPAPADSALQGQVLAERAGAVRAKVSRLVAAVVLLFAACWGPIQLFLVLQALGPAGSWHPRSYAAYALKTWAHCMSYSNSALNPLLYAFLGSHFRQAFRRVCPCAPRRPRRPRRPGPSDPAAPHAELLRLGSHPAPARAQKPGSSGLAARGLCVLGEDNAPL

COc1ccc(N=Nc2cc(C)c(N=Nc3ccc(S(=O)(=O)O)cc3)cc2OC)cc1
not listed: [15] | [16] | [17] | [18] | [19]
inactive: all other assays above

CN1[C@@H]2CC[C@@H]1CC(OC(=O)C(CO)c1ccccc1)C2 (stereo partly drawn)
inactive: [1] | [2] | [15] | [12] | [16] | [17] | [13] | [14]

CC(C)(C)c1ccc(C(O)CCCN2CCC(C(O)(c3ccccc3)c3ccccc3)CC2)cc1 (stereo not drawn)
inactive: [1] | [2] | [15] | [16] | [17] | [18] | [13] | [14]

CC(C)n1c(/C=C/[C@@H](O)C[C@@H](O)CC(=O)O)c(-c2ccc(F)cc2)c2ccccc21
inactive: [1] | [2] | [6] | [12] | [17] | [18] | [13] | [14]

CCCC(=O)Nc1ccc(OCC(O)CNC(C)C)c(C(C)=O)c1 (stereo not drawn)
inactive: [1] | [2] | [15] | [6] | [12] | [16]
active: [13] 18.8 µM

c1ccc(B(c2ccccc2)c2ccccc2)cc1
active: [16] 28.5 µM
not listed: [3] | [15] | [18]
inactive: all other assays above

CN(C)C(=N)N=C(N)N
not listed: [3] | [4] | [5] | [8] | [9] | [10] | [11] | [19]
inactive: all other assays above

COC(=O)C1=C(C)NC(C)=C(C(=O)OC)C1c1ccccc1[N+](=O)[O-]
inactive: [1] | [2] | [15] | [6] | [7] | [12] | [17] | [13]
68.7 µM (active) and inactive: [14]

CC(C)c1nnc2ccc(-c3ocnc3-c3cc(F)ccc3F)cn12
inactive: [1] | [2] | [15] | [6] | [7] | [9] | [11] | [13] | [14]

COc1ccc(CCN(C)CCCC(C#N)(c2ccc(OC)c(OC)c2)C(C)C)cc1OC (stereo not drawn)
inactive: [1] | [2] | [5] | [19] | [6] | [17] | [13] | [14]
